# Test results as given in PubChem BioAssay (NCATS).
# Values joined by “and” are separate entries in the source; they are usually repeats but may differ in a detail not shown here. Identical values can stand only once. Records with an inconclusive call do not appear. Where a call stands in place of a potency, no number is given. Unmarked numbers belong to inactive results. Active and inactive are the calls of the source. Calls come from the whole dose curve; as a rule, active = well fitted curve in the direction sought with a large enough effect; inconclusive = small, poorly fitted or top-dose-only effect, or another doubt; inactive = no such curve, though single readings can be large; an effect the other way counts as inactive or inconclusive.
# Tests used:
# [1] = molecular target: Cytochrome P450 3A7 (Homo sapiens) (UniProt P24462); assay: Cytochrome P450 family 3 subfamily A member 7 (CYP3A7) small molecule antagonists: luciferase biochemical qHTS assay (AID 1963596); note: nearly all actives have a fitted effect of over 40% in size
# How it was run: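 In this luminescent screen, enzyme and proluciferin substrate meet test compound for 10 min before NADPH regeneration solution drives a 1 h room-temperature reaction; detection reagent halts turnover and luminescence is read 20 min later.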
# [2] = Viability qHTS for spleen associated tyrosine kinase inhibitor (SYKi) naive MV4-11 cells (AID 1963823); note: nearly all actives have a fitted effect of over 40% in size; note: potency is the fitted concentration of half-maximal effect
# How it was run: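 Luminescence from CellTiter-Glo, developed 10 min at room temperature, gave viability of MV4-11 cells never exposed to SYK inhibitor. Cells (500/well) had been incubated with compounds for 72 hr under standard culture conditions.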
# [3] = Viability qHTS for spleen associated tyrosine kinase inhibitor (SYKi) drug resistant MV4-11 cells (AID 1963824); note: nearly all actives have a fitted effect of over 35% in size; note: potency is the fitted concentration of half-maximal effect
# How it was run: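 SYK-inhibitor-resistant MV4-11 AML cells were seeded at 500 per well onto compound and cultured 72 hours (37 °C, 5% CO2). CellTiter-Glo was then added, and after 10 min at room temperature, luminescence gave viability.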
# [4] = Cellular viability qHTS for adrenocortical cancer (ACC) cell line NCI-H295R (AID 1963990); note: nearly all actives have a fitted effect of over 60% in size; note: potency is the fitted concentration of half-maximal effect
# How it was run: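 Luminescent ATP read-out (CellTiter-Glo, 20 min RT) after 48 h drug exposure of NCI-H295R cells; a titration up to 46 uM final. Data normalized to doxorubicin (100% inhibition) and DMSO (0%); 4-parameter fit gives IC50, max response.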
# [5] = Cellular viability qHTS for adrenocortical cancer (ACC) cell line SW-13 (AID 1963989); conditions: SW-13 ACC cells viability, CellTiter-Glo, 48 h; activity (max response): hits give low values; note: nearly all actives have a fitted effect of over 65% in size; note: potency is the fitted concentration of half-maximal effect;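 for activity (max response): cells grown in serum-free medium with ITS supplement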
# How it was run: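 SW-13 cells in ITS-supplemented serum-free DMEM were plated overnight, then exposed for 48 h at 37C to compound titrations (up to 46 uM final). Viability was read by CellTiter-Glo luminescence; four-parameter logistic fits gave IC50 and efficacy.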
# [6] = Quantitative highthroughput screen to assess conditional lethalithy of P12 Ichikawa cells grown in RPMI1640 with dialyzed fetal bovine serum (RPMI+ds) (AID 1963880); conditions: Potency: P12-Ichikawa viability; note: nearly all actives have a fitted effect of over 35% in size; note: potency is the fitted concentration of half-maximal effect
# How it was run: (§1)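 Each medium arm—HPLM with 10% dialyzed FBS, or RPMI1640 with 5 mM glucose and 10% untreated or dialyzed FBS—was screened against an 11-point, 3-fold compound titration for 48 h at 37 °C, with CellTiter-Glo luminescence as endpoint.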
# [7] = Quantitative highthroughput screen to assess conditional lethalithy of SEM cells grown in Human Plasma-Like Medium with dialyzed fetal bovine serum (HPLM+ds) (AID 1963882); note: nearly all actives have a fitted effect of over 35% in size; note: potency is the fitted concentration of half-maximal effect; for Viability: series mostly up to about 46 µM
# How it was run: as §1
# [8] = Quantitative highthroughput screen to assess conditional lethalithy of SEM cells grown in RPMI1640 with dialyzed fetal bovine serum (RPMI+ds) (AID 1963884); note: nearly all actives have a fitted effect of over 35% in size; note: potency is the fitted concentration of half-maximal effect; for Viability: series mostly up to about 46 µM
# How it was run: as §1
# [9] = Quantitative highthroughput screen to assess conditional lethalithy of NOMO1 cells grown in RPMI1640 with untreated serum (RPMI+s) (AID 1963876); note: nearly all actives have a fitted effect of over 35% in size; note: potency is the fitted concentration of half-maximal effect
# How it was run: as §1
# [10] = Quantitative highthroughput screen to assess conditional lethalithy of NOMO1 cells grown in RPMI1640 with dialyzed fetal bovine serum (RPMI+ds) (AID 1963877); note: nearly all actives have a fitted effect of over 30% in size; note: potency is the fitted concentration of half-maximal effect; for Viability: series mostly up to about 46 µM
# How it was run: as §1
# [11] = Quantitative highthroughput screen to assess conditional lethalithy of NOMO1 cells grown in Human Plasma-Like Medium with dialyzed fetal bovine serum (HPLM+ds) (AID 1963878); note: nearly all actives have a fitted effect of over 35% in size; note: potency is the fitted concentration of half-maximal effect
# How it was run: as §1
# [12] = Quantitative highthroughput screen to assess conditional lethalithy of P12 Ichikawa cells grown in Human Plasma-Like Medium with dialyzed fetal bovine serum (HPLM+ds) (AID 1963879); conditions: Potency: viability
# How it was run: as §1
# [13] = Quantitative highthroughput screen to assess conditional lethalithy of SEM cells grown in RPMI1640 with unreated serum (RPMI+s) (AID 1963883); note: nearly all actives have a fitted effect of over 35% in size; note: potency is the fitted concentration of half-maximal effect
# How it was run: as §1
# [14] = Quantitative highthroughput screen to assess conditional lethalithy of P12 Ichikawa cells grown in RPMI1640 with untreated serum (RPMI+s) (AID 1963881); conditions: Potency: viability
# How it was run: as §1
# Sequence of Cytochrome P450 3A7 (Homo sapiens) (P24462 whole entry, looked up): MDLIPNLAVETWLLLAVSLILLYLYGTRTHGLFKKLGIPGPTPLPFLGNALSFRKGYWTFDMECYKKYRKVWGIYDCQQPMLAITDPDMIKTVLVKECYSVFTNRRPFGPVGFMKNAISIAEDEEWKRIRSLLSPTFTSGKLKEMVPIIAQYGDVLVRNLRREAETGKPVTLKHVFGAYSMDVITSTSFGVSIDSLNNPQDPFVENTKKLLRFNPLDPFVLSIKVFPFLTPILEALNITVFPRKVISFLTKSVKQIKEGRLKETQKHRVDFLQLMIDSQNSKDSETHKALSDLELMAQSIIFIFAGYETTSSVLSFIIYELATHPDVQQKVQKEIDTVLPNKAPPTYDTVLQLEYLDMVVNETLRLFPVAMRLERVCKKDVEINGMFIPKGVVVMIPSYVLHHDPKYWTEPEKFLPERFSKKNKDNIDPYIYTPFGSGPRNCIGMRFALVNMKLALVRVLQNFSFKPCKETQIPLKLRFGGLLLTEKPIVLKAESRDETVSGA
structure (smiles),measurement,setting,value
O=C(OOC(=O)c1ccccc1)c1ccccc1,Potency,[1],inactive
same,Potency,[2],inactive
same,Potency,[3],inactive
same,Potency,[4],inactive
O=C(c1ccccc1)C(O)c1ccccc1 (stereo unspecified),Potency,[1],inactive
same,Potency,[2],inactive
same,Potency,[3],inactive
same,Potency,[4],inactive
CC(=O)Nc1ccc(S(=O)(=O)Nc2cc(C)on2)cc1,Potency,[1],inactive
same,Potency,[2],inactive
same,Potency,[3],inactive
same,activity (max response),[5],11.6%
same,Potency,[4],inactive
CN(C)CCOC(=O)COc1ccc(Cl)cc1,Potency,[1],inactive
same,Potency,[2],inactive
same,Potency,[3],inactive
same,activity (max response),[5],4.85%
same,Potency,[4],inactive
Cc1nn(Cc2ccccc2Cl)c(C)c1CN(C)CC(O)COc1ccc(Cl)cc1 (stereo unspecified),Potency,[1],inactive
same,Potency,[2],14.8 µM (active)
same,Potency,[3],7.42 µM (active)
same,Potency,[5],25.1 µM (active)
same,Potency,[4],17.8 µM (active)
Cn1c(=O)c2[nH]cnc2n(C)c1=O,Potency,[1],inactive
same,Potency,[2],inactive
same,Potency,[3],inactive
same,Potency,[4],inactive
O=c1[nH]cnc2c1ncn2[C@H]1CC[C@@H](CO)O1,Potency,[1],inactive
same,Potency,[2],inactive
same,Potency,[6],16.6 µM (active)
same,Potency,[7],18.7 µM (active)
same,Potency,[8],inactive
same,activity (max response),[5],1.58%
same,Potency,[4],inactive
OC(CN1CCC(Cc2ccc(F)cc2)CC1)c1ccc(Cl)cc1 (stereo unspecified),Potency,[1],inactive
same,Potency,[2],5.31 µM (active)
same,Potency,[9],inactive
same,Potency,[10],inactive
same,Potency,[11],inactive
same,Potency,[12],inactive
same,Potency,[6],inactive
same,Potency,[7],inactive
same,Potency,[13],inactive
same,Potency,[8],inactive
same,activity (max response),[5],-8.69%
same,Potency,[4],inactive
CC(C)CC(=O)Nc1n[nH]c2c1CN(C(=O)C1CCN(C)CC1)C2(C)C,Potency,[1],inactive
same,Potency,[2],206 nM (active) and 417 nM (active)
same,Potency,[9],3.72 µM (active)
same,Potency,[10],5.9 µM (active)
same,Potency,[11],6.62 µM (active)
same,Potency,[6],4.69 µM (active)
same,Potency,[14],4.18 µM (active)
same,Potency,[7],2.64 µM (active)
same,Potency,[13],1.05 µM (active)
same,Potency,[8],4.69 µM (active)
